Test results as given in PubChem BioAssay AID1159580 (chemical genetic matrix, 2015).
Where “and” joins values, the source holds several entries; their conditions need not be identical. Identical values can stand only once. The campaign covered roughly 5,500 compounds. About 2,000 (36%) were called active. Roughly 18% stayed inconclusive and do not appear here. No stated cut-off is given here; in the data, active means normalized growth mostly below about 0.91 (no sharp cut-off); inconclusive means no clear call, values can overlap the other calls; inactive means mostly above about 0.92. This is one part of the list.

Assay: chemical genetic growth profiling, strain panel (AID 1159580);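 further: tested at 20 µM; growth read once vehicle control cultures reached saturation at 30 °C; 1 = growth at the plate median or of vehicle wells; lower values mean less growth of the strain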
Details: S. cerevisiae deletion strains, growth OD

Measured: normalized growth

CC1CC[C@]2(NC1)O[C@H]1CC3C4CC[C@H]5C[C@@H](O)CC[C@]5(C)C4CC[C@]3(C)[C@H]1[C@@H]2C (stereo not given in full)
active: locus YAL021C, strain ccr4, active compounds read low 0.173 | locus YAL026C, strain drs2, active compounds read low 0.0682 | locus YAL030W, strain snc1, active compounds read low 0.0859 | locus YBL061C, strain skt5, active compounds read low 0.109 | locus YBR009C, strain hhf1, active compounds read low 0.0771 | locus YBR021W, strain FUR4, active compounds read low 0.272 | locus YBR023C, strain chs3, active compounds read low 0.102 | locus YBR171W, strain sec66, active compounds read low 0.159 | locus YBR229C, strain ROT2, active compounds read low 0.107 | locus YBR231C, strain swc5, active compounds read low 0.167 | locus YBR279W, strain paf1, active compounds read low 0.143 | locus YCL011C, strain gbp2, active compounds read low 0.0814 | locus YCL016C, strain dcc1, active compounds read low 0.103 | locus YCL029C, strain bik1, active compounds read low 0.0809 | locus YCL061C, strain MRC1, active compounds read low 0.103 | locus YCL069W, strain vba3, active compounds read low 0.0775 | locus YCR088W, strain abp1, active compounds read low 0.111 | locus YDL005C, strain med2, active compounds read low 0.104 | locus YDL035C, strain GPR1, active compounds read low 0.0845 | locus YDL040C, strain nat1, active compounds read low 0.164 | locus YDL074C, strain BRE1, active compounds read low 0.148 | locus YDL101C, strain DUN1, active compounds read low 0.0938 | locus YDL185W, strain tfp1, active compounds read low 0.0599 | locus YDL192W, strain arf1, active compounds read low 0.0839 | locus YDR001C, strain nth1, active compounds read low 0.108 | locus YDR069C, strain doa4, active compounds read low 0.386 | locus YDR101C, strain arx1, active compounds read low 0.104 | locus YDR137W, strain rgp1, active compounds read low 0.534 | locus YDR159W, strain sac3, active compounds read low 0.11 | locus YDR162C, strain NBP2, active compounds read low 0.0587 | locus YDR195W, strain ref2 0.225 | locus YDR297W, strain sur2, active compounds read low 0.102 | locus YDR318W, strain mcm21, active compounds read low 0.0797 | locus YDR334W, strain swr1, active compounds read low 0.0978 | locus YDR335W, strain msn5, active compounds read low 0.101 | locus YDR388W, active compounds read low 0.0652 | locus YDR392W, strain spt3, active compounds read low 0.0848 | locus YDR502C, strain sam2, active compounds read low 0.0839 | locus YEL003W, strain gim4, active compounds read low 0.0733 | locus YEL037C, strain rad23, active compounds read low 0.197 | locus YEL061C, strain CIN8 (second series), active compounds read low 0.0698 | locus YER015W, strain faa2, active compounds read low 0.118 | locus YER016W, strain bim1, active compounds read low 0.102 | locus YER110C, active compounds read low 0.135 | locus YER111C, strain swi4, active compounds read low 0.0988 | locus YER155C, strain BEM2 (second series), active compounds read low 0.113 | locus YER155C, strain BEM2, active compounds read low 0.0788 | locus YER167W, strain BCK2, active compounds read low 0.0623 | locus YFR010W, strain ubp6, active compounds read low 0.375 | locus YGL078C, strain dbp3, active compounds read low 0.124 | locus YGL086W, strain mad1, active compounds read low 0.073 | locus YGL167C, strain pmr1, active compounds read low 0.319 | locus YGL173C, strain kem1, active compounds read low 0.442 | locus YGL227W, strain vid30, active compounds read low 0.0819 | locus YGL240W, strain doc1, active compounds read low 0.257 | locus YGL248W, strain PDE1, active compounds read low 0.0587 | locus YGL253W, strain hxk2, active compounds read low 0.0659 | locus YGR135W, strain pre9, active compounds read low 0.0764 | locus YGR229C, strain SMI1, active compounds read low 0.0768 | locus YGR252W, strain gcn5, active compounds read low 0.211 | locus YHR013C, strain ard1, active compounds read low 0.136 | locus YHR027C, strain rpn1, active compounds read low 0.324 | locus YHR030C, strain SLT2, active compounds read low 0.142 | locus YHR079C, strain IRE1 (second series), active compounds read low 0.0949 | locus YHR079C, strain IRE1, active compounds read low 0.54 | locus YHR094C, strain hxt1, active compounds read low 0.0761 | locus YHR129C, strain ARP1, active compounds read low 0.0658 | locus YHR142W, strain chs7, active compounds read low 0.0852 | locus YHR200W, strain rpn10, active compounds read low 0.103 | locus YIL066C, strain RNR3, active compounds read low 0.0618 | locus YIL073C, strain SPO22, active compounds read low 0.125 | locus YIL125W, strain kgd1, active compounds read low 0.102 | locus YIR030C, strain dcg1, active compounds read low 0.0851 | locus YJL092W, strain hpr5, active compounds read low 0.0924 | locus YJL095W, strain BCK1 (second series), active compounds read low 0.0627 | locus YJL095W, strain BCK1, active compounds read low 0.0635 and 0.17 | locus YJL115W, strain asf1, active compounds read low 0.113 | locus YJL129C, strain trk1, active compounds read low 0.102 | locus YJL134W, strain LCB3, active compounds read low 0.0651 | locus YJL154C, strain vps35, active compounds read low 0.156 | locus YJL164C, strain tpk1, active compounds read low 0.0795 | locus YJL166W, strain qcr8, active compounds read low 0.0744 | locus YJL168C, strain set2, active compounds read low 0.0986 | locus YJL187C, strain SWE1 (second series), active compounds read low 0.0801 | locus YJR043C, strain POL32, active compounds read low 0.0984
